# Screening data deposited in PubChem by several laboratories.
# DYRK1A inh – rat Dyrk1A kinase inhibitors, primary screen, biochemical, single point, plate reader; ADP-Glo luminescence, NFATc1 peptide; inhibition, % at 12.5 µM; 310,000 tested, 0.43% active; AID 504441, 2011; in the data active means inhibition above about 50%;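 further: plate controls were vehicle with enzyme for no effect and no enzyme for full effect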
# Rtt109 Vps75 – inhibitors of C. albicans Rtt109/Vps75 HAT, primary screen, biochemical, ThioGlo CoA-SH fluorescence, plate reader | Histone acetyltransferase RTT109 (Candida albicans (strain SC5314 / ATCC MYA-2876)), … | purified Rtt109/Vps75, 4 h | inhibition, % at 34.9 µM | 330,000 tested, 0.16% active | AID 540336, 2011;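 active means inhibition of at least 50% in every replicate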
# Target sequence (Q5AAJ8 whole entry, looked up): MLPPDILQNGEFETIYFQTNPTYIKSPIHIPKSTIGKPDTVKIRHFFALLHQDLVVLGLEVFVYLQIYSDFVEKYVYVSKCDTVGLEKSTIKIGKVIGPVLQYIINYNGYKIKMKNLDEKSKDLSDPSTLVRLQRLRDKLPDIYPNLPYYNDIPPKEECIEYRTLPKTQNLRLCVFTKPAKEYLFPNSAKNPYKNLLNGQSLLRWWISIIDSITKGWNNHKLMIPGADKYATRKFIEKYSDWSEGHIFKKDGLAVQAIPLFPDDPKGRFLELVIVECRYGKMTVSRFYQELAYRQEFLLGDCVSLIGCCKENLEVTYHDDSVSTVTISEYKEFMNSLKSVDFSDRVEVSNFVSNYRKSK
# dFosB act-1 – activators of delta FosB homodimer, primary screen, biochemical, fluorescence polarization, TAMRA-CDK5 oligo, single point | Protein FosB (Mus musculus), P13346 | purified delta FosB; percent of positive-control signal above neutral wells | activation, % at 25 µM | 340,000 tested, 0.99% active;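 active means mean activation above about 17%, with every replicate also reaching it, limit read from the data, passing the limit was not always enough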
# SMARCA2 activ – SMARCA2 (BRM) function activators, primary screen, cell-based, luminescence, high throughput; MG213 cells, MMTV-luciferase reporter, dexamethasone, overnight; activation, % at 9.1 µM; 370,000 tested, 1% active; in the data active means activation above about 7.8%;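 further: 0% = vehicle wells and 100% = reference activator wells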
# CDK5 inh – inhibitors of human CDK5/p35 kinase, primary screen, biochemical, single concentration | 330,000 tested, 0.01% active | Recombinant CDK5/p35, ADP-Glo luminescence, 60 min | inhibition, % at 10 µM | AID 488839, 2010;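 active means highest replicate inhibition of at least 50% and at least 75% of replicates reaching 50%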;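 further: plate controls were DMSO neutral control for no effect and GW8510 at 10 µM for full effect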
# esBAF inh – Bmi1 luciferase reporter increase in mESCs, primary screen, esBAF inhibitor project, mouse ES cells, Bmi1 luciferase knock-in, single point; reporter increase, % at 12.5 µM; AID 602393, 2012; 24 h; 100% = twice the neutral-well signal; 350,000 tested, 2% active; in the data active means activation above about 40%;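 further: 0% = median of the plate's neutral control wells and 100% = double that signal; a rise in the Bmi1 reporter signal indicates esBAF inhibition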
# dFosB act-2 – activators of mouse delta FosB DNA binding, confirmation, biochemical, fluorescence polarization, TAMRA-CDK5 oligo, cherry-picked samples; AID 588690, 2011; 2,400 tested, under 10 active; activation, % at 24.9 µM; purified delta FosB; normalised: neutral wells 0, positive control 100; shares compounds with dFosB act-1;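 active means highest replicate activation at or above 34% and every replicate reaching that threshold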;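 further: higher polarization means more probe DNA bound by delta FosB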
# Starred values were filed as active, the others as inactive; . = no result given. In the library only some 3.2% were active in any assay of this set; here they are far more common.
SMILES,DYRK1A inh,Rtt109 Vps75,dFosB act-1,SMARCA2 activ,CDK5 inh,esBAF inh,dFosB act-2
C/C=C/c1ccc2c(c1)O[C@H](CNC)[C@@H](C)CN([C@H](C)CO)S2(=O)=O,.,.,.,.,.,-1,.
O=C1c2cccc3cccc(c23)C(=O)N1CCCN1CCN(c2ccc(F)cc2)CC1,-3,6,46*,-3,0,4,0
CC(C)/C=C1\CC/C(=C\c2ccc(N(C)C)cc2)C1=O,2,0,0,1,1,.,.
COc1ccc(OCC(=O)Nc2ccccc2Cl)cc1,-7,1,-1,-2,-2,.,.
Cc1ccc(S(=O)(=O)Nc2cccc(-c3ccc4nncn4n3)c2)cc1,-8,-3,20*,-1,0,-13,-1
O=C(CCN1CCCCC1)NCC[C@@H]1CC[C@H](NC(=O)C2CCOCC2)[C@H](CO)O1,.,.,.,.,.,6,.
N/C(CC(=O)Nc1ccc(F)c(Cl)c1)=N\OC(=O)c1cccs1,-2,-4,23*,1,-1,.,1
O=C(Cn1cnc2c(nnn2-c2cccc(Cl)c2)c1=O)NCc1ccccc1,-4,2,68*,1,2,2,1
COc1ccc(C(CNC(=O)c2oc3ccc(Cl)cc3c2C)N2CCCCC2)cc1 (configuration not stated),1,10,23*,3,1,2,6
CCN(c1ccccc1)S(=O)(=O)c1ccc(C(=O)N(CCCN(C)C)c2nc3cc4c(cc3s2)OCO4)cc1,2,38,29*,5,4,-7,-3
NNC(=O)c1ccc(Cn2cc(Cl)cn2)cc1,2,2,2,0,-1,-3,.
C[C@H]1CN([C@@H](C)CO)S(=O)(=O)c2ccc(C#Cc3ccccc3)cc2O[C@@H]1CN(C)S(=O)(=O)c1cn(C)cn1,.,.,.,.,.,5,.
Cc1ccc(-c2c(C(=O)N/N=C/c3cccc(Cl)c3)nnn2-c2nonc2N)cc1,1,-4,47*,-3,-3,-7,6
Cc1cc(N2CCN(c3nc(-c4ccc([N+](=O)[O-])cc4)cs3)CC2)c2ccccc2n1,0,-7,26*,0,-2,.,-2
COc1ccc(/C=N/NC(=O)c2ccc(NC(C)=O)cc2)cc1COc1ccc(F)cc1F,0,2,68*,-4,-3,5,0
CCOC(=O)c1c(NC(=O)COC(=O)c2ccc(O)cc2)sc(C(=O)NC)c1C,-2,-8,-6,-7,-1,0,.
NC(=O)c1nsc(C(=O)N(c2ccccc2)C(C(=O)NC2CCCCC2)c2ccc(O)cc2)c1N (configuration not stated),17,0,19*,3,0,5,4
Cc1cccc(NC(=O)CN2C(=O)N/C(=C/c3ccc(C)s3)C2=O)c1,-4,.,31*,0,-2,.,0
CC(C)Cn1c(N)c(/C=N/NC(=O)c2ccc(Cl)cc2)c(=O)n(C)c1=O,-1,8,19*,3,1,-4,3
Cc1cc(NC(=O)c2cncc(Br)c2)ccc1NC(=O)c1cc2ccccc2o1,-3,-5,58*,-3,2,-32,0
O=C(NC1CCC(CC2CCC(NC(=O)C(Cl)Cl)CC2)CC1)C(Cl)Cl (configuration not stated),.,-1,59*,-1,-1,-7,6
CCN(CC)CCCN(Cc1cc2cc3c(cc2[nH]c1=O)OCO3)C(=S)Nc1ccccc1OC,0,-9,2,2,-3,1,.
Cc1cc(NC(=O)CSc2nnc(COc3cccc(C)c3C)n2C)no1,7,6,21*,0,4,.,3
CO[C@@H]1CN(C)C(=O)c2ccc(NC(C)=O)cc2OC[C@H](C)N(CC2CC2)C[C@H]1C,.,.,.,.,.,-2,.
CC1CC(C)CN(C(=O)Cn2c(SCC(=O)N3CCc4ccccc4C3)nc3ccccc32)C1 (configuration not stated),-3,-17,24*,0,0,-4,6
SMILES,DYRK1A inh,Rtt109 Vps75,dFosB act-1,SMARCA2 activ,CDK5 inh,esBAF inh,dFosB act-2
CC(=O)Nc1cccc(Oc2nc(-c3ccccn3)nc3ccccc23)c1,3,8,-11,6,0,.,.
O=C(Cn1nc(C(=O)O)c2ccccc2c1=O)Nc1cccc(S(=O)(=O)N2CCCCC2)c1,-3,-1,28*,-3,-2,-2,8
C[C@H]1CN([C@@H](C)CO)C(=O)c2cc(C#CC3CC3)cnc2O[C@@H]1CN(C)C(=O)c1ccccc1,.,.,.,.,.,-6,.
O=C(NCCNC(=O)c1cc(OCC(F)(F)F)ccc1OCC(F)(F)F)Nc1ccc(OC(F)(F)F)cc1,3,5,38*,-1,0,.,-4
COc1ccccc1NC(=O)c1nnn(CC(=O)Nc2cc(C)cc(C)c2)c1N,-1,-4,33*,4,2,9,3
S=C(c1cn(CCOc2cccc3ccccc23)c2ccccc12)N1CCCC1,-2,6,27*,-3,-2,.,1
Cc1cccc(-n2nnnc2SCC(=O)c2cc(C)n(Cc3ccco3)c2C)c1,-2,-2,21*,-2,0,0,1
Cc1cccc(NC(=O)c2sc3nc(-c4ccc(F)cc4)cn3c2C)n1,6,8,1,0,0,20,.
O=C(C[C@@H]1C=C[C@H](NC(=O)C2CCOCC2)[C@H](CO)O1)NCC1CCCCC1,.,.,.,.,.,0,.
CO[C@H]1CN(C)C(=O)c2cc(NC(=O)C3CC3)ccc2OC[C@H](C)N(C(=O)c2ccccn2)C[C@H]1C,.,.,.,.,.,-3,.
CCCNC(=O)N1[C@@H]2CN(C(=O)c3cccnc3)c3ccccc3[C@@H]2[C@@H]1CO,.,.,.,.,.,-1,.
